# According to PubChem BioAssay:
# Calls of active or inactive are those of the source. Unless noted, no rule for the calls is given here.
# Legend:
# [1] = tested on: XIP peptide (Xip251-270) binding; assay: XIP fragment 251-270 binding compounds – biochemical, small-molecule microarray, fluorescence 635/667 nm, 0.1 µg/mL protein, primary screen (AID 1182); conditions: fluorescent protein binding, 635 nm, higher = more signal, called active from +8 up or from −8 down
# [2] = tested on: XIP peptide (Xip251-270); assay: compounds binding XIP fragment 251-270 – biochemical, small-molecule microarray, fluorescence 635/667 nm, 0.5 µg/mL protein, primary screen (AID 1183); conditions: fluorescence 635 nm, higher = more signal
# [3] = blood-stage malaria parasite viability loss – strain 3D7, DAPI fluorescence, 100 nL, primary screen (AID 1184);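 also: parasites grown inside human red blood cells in medium with human serum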; conditions: P. falciparum 3D7 growth, 3 d, higher = more signal
# [4] = target: Homeobox protein Hox-A13 (Mus musculus) (UniProt Q62424); assay: disruptors of Hoxa13 oligonucleotide interaction – biochemical, fluorescence polarization, labeled oligonucleotide, primary screen (AID 1185); conditions: Hoxa13:DNA binding, 15 min, higher = more signal, called active from +8 up or from −8 down
# [5] = blockers of DNA damage checkpoint Chk1 activation – imaging, HeLa, hydroxyurea, phospho-Chk1 antibody, percent positive cells, primary screen (AID 1186); conditions: hydroxyurea-induced phospho-Chk1 immunofluorescence imaging, higher = more signal
# [6] = blockers of DNA damage checkpoint Chk1 activation – imaging, HeLa, hydroxyurea, phospho-Chk1 nuclear intensity, primary screen (AID 1187); conditions: hydroxyurea-induced phospho-Chk1 immunofluorescence imaging, higher = more signal
# Homeobox protein Hox-A13 (Mus musculus), sequence (Q62424 whole entry, looked up): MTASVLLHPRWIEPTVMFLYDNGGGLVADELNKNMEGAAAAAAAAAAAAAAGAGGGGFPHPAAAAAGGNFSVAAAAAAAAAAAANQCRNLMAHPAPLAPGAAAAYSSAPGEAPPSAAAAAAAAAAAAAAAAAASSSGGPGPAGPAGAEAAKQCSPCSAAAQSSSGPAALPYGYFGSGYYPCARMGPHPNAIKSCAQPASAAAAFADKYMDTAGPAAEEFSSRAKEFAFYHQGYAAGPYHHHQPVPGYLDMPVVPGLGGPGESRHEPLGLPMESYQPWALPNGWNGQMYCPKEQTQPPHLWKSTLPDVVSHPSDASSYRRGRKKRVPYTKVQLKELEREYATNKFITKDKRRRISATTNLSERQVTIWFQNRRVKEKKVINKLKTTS
Structure (SMILES),composite z-score [1],composite z-score [2],z-score [3],z-score [4],z-score [5],z-score [6]
COC(=O)C(CC#Cc1ccc2c(c1)[C@]1(C(=O)N2)[C@H](C(=O)N2CCCCCCC2)[C@H]2C(=O)O[C@H](c3ccccc3)[C@H](c3ccccc3)N2[C@@H]1c1ccc(OCCO)cc1)C(=O)OC,6.2 (inactive),0.956,-2.14,-6.85 (inactive),0.185 (inactive),0.331 (inactive)
[N-]=[N+]=Nc1ccccc1C[C@]1(C(=O)N2CCCCC2)N=C(c2ccc(OCCCO)cc2)O[C@H]1c1ccccc1,1.48 (inactive),0.758,-2.34,-5.43 (inactive),-0.554 (inactive),-0.78 (inactive)
O=C1c2ccccc2[C@](Cc2ccccc2I)(C(=O)NCCN2CCOCC2)[C@H](c2ccc(CO)cc2)N1Cc1ccccc1C(F)(F)F,0.0302 (inactive),0.627,-1.29,-4.81 (inactive),-0.0107 (inactive),-0.105 (inactive)
O=C(NC1CC1)[C@@H]1c2ccccc2C(=O)N(C2CCCCC2)[C@H]1c1ccc(CO)cc1,0.969 (inactive),0.647,-1.1,-3.16 (inactive),-0.312 (inactive),-0.617 (inactive)
C=C[C@@H](CO)NS(=O)(=O)c1ccc(Br)cc1,-0.987 (inactive),-1.58,-0.345,0.553 (inactive),-0.734 (inactive),-0.695 (inactive)
C=C(/C=C\CNS(=O)(=O)c1ccc(C)cc1)[C@H](O)[C@H]1CCCN1S(=O)(=O)c1ccccc1[N+](=O)[O-],-0.167 (inactive),-0.167,-1.8,-5.5 (inactive),-0.225 (inactive),0.161 (inactive)
CC1CC/C=C\[C@H]2OC34C=CCN(CCN5CCOCC5)C(=O)[C@H]3N(C(CO)C(C)C)C(=O)[C@@H]4C2C(=O)O1 (stereo partly specified),0.287 (inactive),0.054,-0.0648,-7 (inactive),0.607 (inactive),0.284 (inactive)
COC(=O)C(CC#Cc1ccc2c(c1)[C@]1(C(=O)N2)[C@H](C(N)=O)[C@H]2C(=O)O[C@H](c3ccccc3)[C@H](c3ccccc3)N2[C@@H]1c1ccccc1OCCO)C(=O)OC,0.898 (inactive),0.817,-2.08,-1.12 (inactive),-0.49 (inactive),-0.137 (inactive)
CC(C)c1ccc(NN2C(C(O)c3ccccc3)C=CC3C(=O)N(c4ccccc4)C(=O)C32)cc1 (stereo unspecified),0.542 (inactive),0.602,-0.164,-1.36 (inactive),-1.43 (inactive),-1.77 (inactive)
O=C(NCCN1CCOCC1)[C@@H]1c2ccccc2C(=O)N(CC23CC4CC(CC(C4)C2)C3)[C@H]1c1ccc(CO)cc1,0.238 (inactive),0.771,-1.32,-5.14 (inactive),0.333 (inactive),0.707 (inactive)
COc1ccc(C(=O)Nc2ccc(CN3C(=O)[C@@]4(O[C@@H](CC(=O)N(CCO)Cc5ccccc5)[C@H]([Si](C)(C)c5ccc(OC)cc5)[C@H]4C)c4ccccc43)cc2)cc1,1.96 (inactive),0.622,-0.992,-1.31 (inactive),-0.543 (inactive),-0.262 (inactive)
COc1ccc(-c2cc3c(c(CCc4ccccc4)n2)[Si](C(C)C)(C(C)C)O[C@H]3c2ccccc2)cn1,-0.269 (inactive),-0.179,-1.41,-1.35 (inactive),-0.0745 (inactive),-0.194 (inactive)
COCCOC(=O)N1C(=O)[C@@]2(c3cc(C#CCC(C(=O)OC)C(=O)OC)ccc31)[C@H](C(N)=O)[C@H]1C(=O)O[C@H](c3ccccc3)[C@H](c3ccccc3)N1[C@@H]2c1ccccc1OCCO,0.286 (inactive),0.575,-1.93,-2.49 (inactive),-0.663 (inactive),-1.57 (inactive)
CO[C@H]1O[C@H](CO)[C@@H](OC(=O)Nc2ccccc2)[C@@H]2OC(=O)[C@@H](Cc3ccccc3)C/C=C/C[C@H](Cc3ccccc3)C(=O)O[C@@H]12,0.0585 (inactive),0.455,0.232,-0.539 (inactive),-0.741 (inactive),-0.467 (inactive)
CC(C)N1CC=CC23O[C@@H]4/C=C\CCCOC(=O)C4[C@H]2C(=O)N(C(C)CO)[C@@H]3C1=O (stereo partly specified),-0.0835 (inactive),0.0575,0.261,-4.1 (inactive),-1.36 (inactive),-0.988 (inactive)
C=C(CCCC)C(=O)CC[C@H](OC(=O)c1ccccc1-c1ccccc1C(=O)O)c1cccc(OCCO)c1,-0.459 (inactive),0.614,-2.65,-6.4 (inactive),1.01 (inactive),0.182 (inactive)
C[C@@]1([C@@H](NS(=O)(=O)c2cccc3cccnc23)c2ccc(-c3ccccc3)cc2)C[C@H]1C1CCCCC1,0.648 (inactive),-0.209,-0.748,2.32 (inactive),1.42 (inactive),0.534 (inactive)
COCCCNC(=O)[C@@]1(Cc2ccccc2I)c2ccccc2C(=O)N(Cc2ccccc2C(F)(F)F)[C@H]1c1ccc(CO)cc1,0.739 (inactive),0.854,-0.821,-4.3 (inactive),0.0894 (inactive),-0.0472 (inactive)
CCOC(=O)C[C@H]1[C@H](OC(=O)c2cc3ccccc3oc2=O)[C@@H](NC(=O)c2ccc(-c3ccccc3)cc2)c2cc(OCCCO)ccc2N1C(=O)Cc1ccc(OC)cc1,0.108 (inactive),0.437,-0.638,-3.12 (inactive),0.105 (inactive),-0.0512 (inactive)
CCOC(=O)C1=CC[C@@H](c2ccccc2)N(S(=O)(=O)c2ccc(C)cc2)[C@@H]1C#N,0.216 (inactive),0.423,-0.465,-4.26 (inactive),-1.95 (inactive),-2.5 (inactive)
CO[C@H]1O[C@H](CO)[C@@H](OC(=O)Nc2cccc(F)c2)[C@H](OC(=O)c2cc3ccccc3[nH]2)[C@H]1OC(=O)c1cc2ccccc2[nH]1,-0.194 (inactive),-0.141,-0.194,-0.266 (inactive),-0.313 (inactive),-0.455 (inactive)
CN1C2C=C(c3ccc(CO)cc3)C(C3C(=O)N(C(N)=O)C(=O)C32)C1C1CC1 (stereo unspecified),-0.313 (inactive),0.0909,-0.854,-6.63 (inactive),0.258 (inactive),0.169 (inactive)
CCOC(=O)C1=C[C@@H](C(C)(C)C)N(S(=O)(=O)c2ccc(C)cc2)[C@H]1c1ccc(OC)cc1,0.58 (inactive),0.582,-1.88,-0.488 (inactive),0.15 (inactive),0.503 (inactive)
CC(C)C[C@@H]1NC(=O)[C@@H]2C[C@H](C(=O)NCCCCCNC(=O)CS)[C@H](c3ccc(O)cc3)N2C1=O,0.741 (inactive),0.56,-1.13,-0.472 (inactive),0.581 (inactive),0.313 (inactive)
O=C1O[C@H](c2ccccc2)[C@H](c2ccccc2)N2[C@H]1[C@@H](C(=O)O)[C@]1(C(=O)Nc3ccccc31)[C@H]2c1ccc(OCCO)cc1,1.13 (inactive),0.711,-0.443,-6.4 (inactive),0.618 (inactive),0.612 (inactive)
C=C(COC)C(=O)CC[C@@H](OC(=O)c1ccccc1-c1ccccc1C(=O)O)c1ccccc1OCCO,0.106 (inactive),0.17,-2.51,-5.71 (inactive),0.788 (inactive),0.888 (inactive)
